According to PubChem BioAssay (EPA / NIEHS):
Records with an inconclusive call do not appear. Activity calls are given as the source filed them. The calls were made as follows, unless noted: active = hit-call score of the fitted dose curve at least 0.9, where 1 is the maximum; inactive = score below 0.9.

Assays:
[1] = target: Paired box protein Pax-6 (Homo sapiens) (UniProt P26367); assay: ATG_Pax6_CIS: Attagene CIS-FACTORIAL HepG2 Assay for human Paired Box 6 (PAX6) (AID 2282956); conditions: HepG2 CIS-FACTORIAL PAX6 reporter transcription, RNA readout; actives raise or lower the signal
Chain of Paired box protein Pax-6 (Homo sapiens) (P26367 whole entry, looked up): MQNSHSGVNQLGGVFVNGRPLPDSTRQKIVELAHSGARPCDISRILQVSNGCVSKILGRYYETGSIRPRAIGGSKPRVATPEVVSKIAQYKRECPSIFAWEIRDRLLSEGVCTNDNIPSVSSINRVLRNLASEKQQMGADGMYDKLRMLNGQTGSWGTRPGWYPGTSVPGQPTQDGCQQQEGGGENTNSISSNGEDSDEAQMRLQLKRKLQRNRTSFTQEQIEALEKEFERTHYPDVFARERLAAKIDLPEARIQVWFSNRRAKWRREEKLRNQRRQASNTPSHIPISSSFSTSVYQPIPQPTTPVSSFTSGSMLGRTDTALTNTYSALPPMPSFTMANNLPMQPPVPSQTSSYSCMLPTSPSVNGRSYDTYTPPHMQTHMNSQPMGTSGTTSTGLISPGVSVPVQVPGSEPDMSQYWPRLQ
In short: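 HepG2 cells transiently transfected with cis-promoter-driven multiplexed reporter units sensing endogenous transcription factor activity; 24 h chemical exposure. Reporter mRNA quantified by RT-PCR, 6-FAM labelling, HpaI digestion and capillary electrophoresis; bidirectional fit versus DMSO baseline.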

[2] = ATG_PXRE_CIS: Attagene CIS-FACTORIAL HepG2 Assay for human Pregnane X Receptor Element (PXRE) (AID 2282957); conditions: HepG2 Attagene CIS-FACTORIAL PXRE reporter, mRNA; actives raise or lower the signal
In short: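 Cis-element reporter mRNA in human hepatoma HepG2 cells is measured 24 h post-dosing by RT-PCR, primer-extension labeling and capillary electrophoresis; gain or loss of signal is fitted relative to DMSO.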

[3] = ATG_RORE_CIS: Attagene CIS-FACTORIAL HepG2 Assay for human RAR-related Orphan Receptor Element (RORE) (AID 2282959); conditions: HepG2 Attagene cis-factorial RORE reporter, mRNA; actives raise or lower the signal
In short: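 Transiently transfected HepG2 reporter cells were treated 24 h. Reporter transcripts were detected by RT-PCR and capillary electrophoresis, with bidirectional fitting against DMSO.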

[4] = ATG_Sox_CIS: Attagene CIS-FACTORIAL HepG2 Assay for human SRY-box transcription factor (SOX) (AID 2282960); conditions: HepG2 Attagene cis-factorial SOX reporter, mRNA; actives raise or lower the signal
In short: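 Gain- or loss-of-signal endpoint, fitted bidirectionally with DMSO as negative control. Based on reporter mRNA from transfected HepG2 cells harvested 24 h post-treatment and quantified via RT-PCR and capillary electrophoresis.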

[5] = target: Transcription factor Sp1 (Homo sapiens) (UniProt P08047); assay: ATG_Sp1_CIS: Attagene CIS-FACTORIAL HepG2 Assay for human Specificity Protein 1 (Sp1) (AID 2282961); conditions: HepG2 Sp1 cis-reporter transcription, actives raise or lower the signal
Chain of Transcription factor Sp1 (Homo sapiens) (P08047 whole entry, looked up, the tested form may be a part): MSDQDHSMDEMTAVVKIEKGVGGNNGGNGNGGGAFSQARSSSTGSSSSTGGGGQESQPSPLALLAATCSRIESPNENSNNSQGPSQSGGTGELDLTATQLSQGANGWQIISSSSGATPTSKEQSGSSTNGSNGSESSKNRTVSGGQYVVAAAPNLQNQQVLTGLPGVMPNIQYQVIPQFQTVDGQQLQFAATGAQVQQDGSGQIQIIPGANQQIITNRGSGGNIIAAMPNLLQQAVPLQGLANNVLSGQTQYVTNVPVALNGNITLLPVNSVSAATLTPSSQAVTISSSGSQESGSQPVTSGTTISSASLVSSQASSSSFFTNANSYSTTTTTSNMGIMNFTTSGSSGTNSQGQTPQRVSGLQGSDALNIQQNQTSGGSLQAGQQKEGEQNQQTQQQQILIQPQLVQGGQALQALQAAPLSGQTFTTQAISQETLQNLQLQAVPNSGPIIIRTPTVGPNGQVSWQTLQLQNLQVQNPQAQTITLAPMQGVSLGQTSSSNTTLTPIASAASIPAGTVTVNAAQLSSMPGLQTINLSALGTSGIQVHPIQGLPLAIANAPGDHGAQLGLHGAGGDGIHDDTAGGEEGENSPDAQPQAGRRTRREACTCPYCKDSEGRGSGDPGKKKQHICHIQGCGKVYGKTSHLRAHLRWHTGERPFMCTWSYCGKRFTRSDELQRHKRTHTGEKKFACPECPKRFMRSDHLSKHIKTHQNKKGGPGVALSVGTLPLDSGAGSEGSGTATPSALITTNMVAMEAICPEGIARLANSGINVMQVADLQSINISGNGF
In short: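 Endpoint reflects endogenous Sp1 transcriptional activity, not an exogenous fusion protein: HepG2 cells with transfected cis-regulated reporters, 24 h dosing, RT-PCR/capillary electrophoresis mRNA read-out, DMSO-normalised bidirectional fit.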

[6] = ATG_SREBP_CIS: Attagene CIS-FACTORIAL HepG2 Assay for human Sterol Regulatory Element Binding (SREBP) (AID 2282962); conditions: HepG2 Attagene cis-factorial SREBP reporter, mRNA; actives raise or lower the signal
In short: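 HepG2 cells transiently transfected with multiplexed cis-promoter reporter units sensing endogenous transcription factors; reporter mRNA measured 24 h after dosing by RT-PCR, 6-FAM labeling, HpaI digestion and capillary electrophoresis. Bidirectional fit versus DMSO.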

[7] = target: Signal transducer and activator of transcription 3 (Homo sapiens) (UniProt P40763); assay: ATG_STAT3_CIS: Attagene CIS-FACTORIAL HepG2 Assay for human Signal Transducer and Activator of Transcription 3 (STAT3) (AID 2282963); conditions: HepG2, Attagene cis-factorial STAT3 reporter transcription; actives raise or lower the signal
Chain of Signal transducer and activator of transcription 3 (Homo sapiens) (P40763 whole entry, looked up): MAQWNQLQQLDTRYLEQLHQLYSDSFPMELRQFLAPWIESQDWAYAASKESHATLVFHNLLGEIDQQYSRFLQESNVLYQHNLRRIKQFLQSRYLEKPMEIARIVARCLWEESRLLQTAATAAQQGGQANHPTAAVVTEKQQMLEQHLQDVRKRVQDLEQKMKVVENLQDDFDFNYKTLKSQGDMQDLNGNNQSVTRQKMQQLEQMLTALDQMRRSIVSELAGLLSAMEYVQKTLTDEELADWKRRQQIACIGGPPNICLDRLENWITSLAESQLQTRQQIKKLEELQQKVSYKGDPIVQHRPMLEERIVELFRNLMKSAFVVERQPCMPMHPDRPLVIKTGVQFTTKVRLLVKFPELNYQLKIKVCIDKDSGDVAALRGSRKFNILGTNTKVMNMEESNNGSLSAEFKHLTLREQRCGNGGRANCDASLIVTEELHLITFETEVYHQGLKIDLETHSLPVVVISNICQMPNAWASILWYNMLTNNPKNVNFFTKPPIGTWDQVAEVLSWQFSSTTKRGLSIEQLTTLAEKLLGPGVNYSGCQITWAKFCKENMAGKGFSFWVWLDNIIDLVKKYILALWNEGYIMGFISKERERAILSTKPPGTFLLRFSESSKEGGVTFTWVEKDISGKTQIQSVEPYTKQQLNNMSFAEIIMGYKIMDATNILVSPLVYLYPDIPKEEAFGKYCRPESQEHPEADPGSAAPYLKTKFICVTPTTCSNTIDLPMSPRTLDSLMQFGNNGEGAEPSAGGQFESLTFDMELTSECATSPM
In short: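 Transcript-level reporter assay. HepG2 transient MRTU transfection, 24 h exposure, fluorescence detection after RT-PCR and CE; DMSO baseline.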

[8] = ATG_TA_CIS: Attagene CIS-FACTORIAL HepG2 Assay for human TA Basal Promoter (AID 2282964); conditions: HepG2 Attagene CIS-factorial TA basal promoter reporter; actives raise or lower the signal
In short: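 HepG2 cells transiently transfected with multiple reporter units under cis promoter elements, reporting endogenous transcription factor activity; this endpoint tracks the TA basal promoter as background control. Reporter mRNA after 24 h dosing measured by RT-PCR/capillary electrophoresis; bidirectional fits versus DMSO.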

[9] = ATG_TCF_b_cat_CIS: Attagene CIS-FACTORIAL HepG2 Assay for human T-Cell-Factor with beta-catenin (TCF/b-cat) (AID 2282965); conditions: HepG2 TCF/beta-catenin cis-reporter transcription, actives raise or lower the signal
In short: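 In this cis-format system, transfected HepG2 cells report endogenous transcription factor activity. Readout after 24 h exposure is reporter transcript abundance from RT-PCR and capillary electrophoresis, analysed for gain or loss of signal versus DMSO.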

[10] = ATG_TAL_CIS: Attagene CIS-FACTORIAL HepG2 Assay for human TAL Basal Promoter (AID 2282966); conditions: HepG2 Attagene cis-factorial TAL promoter reporter; actives raise or lower the signal;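 also: background control endpoint measuring basal TAL promoter reporter mRNA not a specific factor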
In short: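 In this cell-based multiplex, HepG2 liver cells bearing cis-promoter reporter constructs are dosed for 24 hours. Total RNA is reverse-transcribed and amplified, labelled fragments are sized by capillary electrophoresis, and signal changes are fitted bidirectionally versus DMSO.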

[11] = ATG_TGFb_CIS: Attagene CIS-FACTORIAL HepG2 Assay for human Transforming Growth Factor (TGF) (AID 2282967); conditions: HepG2 Attagene CIS TGFb reporter, mRNA transcription; actives raise or lower the signal
In short: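 HepG2 cells transiently transfected with cis-promoter-driven multiple reporter units measure endogenous TF activity; reporter mRNA quantified at 24 h by RT-PCR, FAM labeling, HpaI digestion and capillary electrophoresis. Bidirectional fit vs DMSO.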

[12] = ATG_VDRE_CIS: Attagene CIS-FACTORIAL HepG2 Assay for human Vitamin D Receptor Element (VDRE) (AID 2282968); conditions: HepG2 VDRE cis-reporter transcription, actives raise or lower the signal
In short: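 RT-PCR/CE readout of reporter mRNA; HepG2, transient transfection, 24 h dosing; DMSO baseline; bidirectional analysis.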

[13] = target: Steroid hormone receptor ERR1 (Homo sapiens) (UniProt P11474); assay: ATG_ERRa_TRANS: Attagene TRANS-FACTORIAL HepG2 Assay for human Estrogen-Related Receptor alpha (ERRa) (AID 2282971; active = hit-call score of the fitted dose curve at least 0.9, where 1 is the maximum); conditions: HepG2 Attagene TRANS reporter, ERRa transactivation
Chain of Steroid hormone receptor ERR1 (Homo sapiens) (P11474 whole entry, looked up, the tested form may be a part): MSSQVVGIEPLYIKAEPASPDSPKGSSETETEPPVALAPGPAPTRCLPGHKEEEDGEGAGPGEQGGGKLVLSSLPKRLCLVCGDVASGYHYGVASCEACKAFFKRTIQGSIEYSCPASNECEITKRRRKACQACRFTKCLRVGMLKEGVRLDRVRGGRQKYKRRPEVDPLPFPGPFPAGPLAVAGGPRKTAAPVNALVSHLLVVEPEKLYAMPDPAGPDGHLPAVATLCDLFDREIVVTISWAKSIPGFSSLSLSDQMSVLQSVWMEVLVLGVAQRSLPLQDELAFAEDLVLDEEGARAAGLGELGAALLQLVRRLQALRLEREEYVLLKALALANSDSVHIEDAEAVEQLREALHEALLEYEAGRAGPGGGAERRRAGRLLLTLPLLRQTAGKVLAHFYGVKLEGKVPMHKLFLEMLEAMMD
In short: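 Transfected HepG2, 24 h dosing, ERRa-Gal4 chimera driving GAL4-UAS reporter. Readout: reporter mRNA via RT-PCR plus capillary electrophoresis (fluorescence). Positive direction vs DMSO control.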

[14] = target: X-box-binding protein 1 (Homo sapiens) (UniProt P17861); assay: ATG_Xbp1_CIS: Attagene CIS-FACTORIAL HepG2 Assay for human X-box Binding Protein 1 (XBP1) (AID 2282972); conditions: HepG2 XBP1 cis-element reporter, Attagene multiplex; actives raise or lower the signal
Chain of X-box-binding protein 1 (Homo sapiens) (P17861 whole entry, looked up): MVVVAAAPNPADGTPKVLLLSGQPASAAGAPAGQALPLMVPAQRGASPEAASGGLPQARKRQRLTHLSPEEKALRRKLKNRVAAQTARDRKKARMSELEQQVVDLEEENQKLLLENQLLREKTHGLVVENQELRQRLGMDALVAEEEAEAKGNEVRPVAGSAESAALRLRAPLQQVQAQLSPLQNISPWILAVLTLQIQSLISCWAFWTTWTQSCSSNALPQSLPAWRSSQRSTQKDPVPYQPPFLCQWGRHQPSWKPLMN
In short: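 HepG2 cells transiently transfected with multiple cis-element reporter units report endogenous TF activity; 24 h exposure, then reporter mRNA measured by RT-PCR, 6-FAM labelling, HpaI digestion and capillary electrophoresis. Bidirectional fitting versus DMSO.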

[15] = ATG_M_19_TRANS: Attagene TRANS-FACTORIAL HepG2 Assay for M19 Transcription Factor (Internal Marker) (AID 2282974; active = hit-call score of the fitted dose curve at least 0.9, where 1 is the maximum); conditions: HepG2 Attagene TRANS-FACTORIAL M19 internal marker reporter
In short: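 Using RT-PCR and capillary electrophoresis, reporter mRNA from transiently transfected human HepG2 cells was quantified following 24 h exposure; activity was fitted in the positive direction against DMSO.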

[16] = ATG_GAL4_TRANS: Attagene TRANS-FACTORIAL HepG2 Assay for GAL4 (Internal Marker) (AID 2282976; active = hit-call score of the fitted dose curve at least 0.9, where 1 is the maximum); conditions: HepG2 Attagene TRANS GAL4 internal marker reporter
In short: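 RT-PCR/capillary electrophoresis readout of reporter mRNA. HepG2, transient MRTU transfection (GAL4-UAS reporters), 24 h compound exposure. Background-control endpoint, positive direction vs DMSO baseline.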

[17] = ATG_PPRE_CIS: Attagene CIS-FACTORIAL HepG2 Assay for human Peroxisome Proliferator-activated Response Element (PPRE) (AID 2282958); conditions: HepG2 PPRE cis-element reporter, Attagene transcription factor profiling; actives raise or lower the signal
In short: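 Measured endpoint: PPRE-controlled reporter mRNA, detected by RT-PCR and capillary electrophoresis fluorescence, from transiently transfected HepG2 cells 24 h after dosing. Curves fitted in both directions using DMSO baseline.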

[18] = target: Nuclear receptor subfamily 1 group I member 3 (Homo sapiens) (UniProt Q14994); assay: ATG_CAR_TRANS: Attagene TRANS-FACTORIAL HepG2 Assay for human Constitutive Androstane Receptor (CAR) (AID 2282969; active = hit-call score of the fitted dose curve at least 0.9, where 1 is the maximum;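 also: activators raise reporter mRNA above DMSO so AC50 marks induction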); conditions: HepG2 Attagene TRANS-FACTORIAL CAR reporter
Chain of Nuclear receptor subfamily 1 group I member 3 (Homo sapiens) (Q14994 whole entry, looked up, the tested form may be a part): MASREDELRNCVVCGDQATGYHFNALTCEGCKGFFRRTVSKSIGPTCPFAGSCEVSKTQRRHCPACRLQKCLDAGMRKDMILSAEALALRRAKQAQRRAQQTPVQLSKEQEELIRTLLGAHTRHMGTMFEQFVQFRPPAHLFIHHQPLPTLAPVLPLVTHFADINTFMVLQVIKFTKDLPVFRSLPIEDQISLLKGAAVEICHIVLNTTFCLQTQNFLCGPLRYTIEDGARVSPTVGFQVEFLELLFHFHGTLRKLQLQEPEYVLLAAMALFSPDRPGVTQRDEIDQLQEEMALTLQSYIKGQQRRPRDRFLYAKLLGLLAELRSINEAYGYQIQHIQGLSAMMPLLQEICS
In short: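 HepG2 cells transiently transfected with multiplexed GAL4-UAS reporter units expressing chimeric NR-Gal4 proteins; compound exposure 24 h. Reporter mRNA measured by RT-PCR, 6-FAM labelling, HpaI digestion and capillary electrophoresis; gain-of-signal fitted against DMSO baseline.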

[19] = target: Glucocorticoid receptor (Homo sapiens) (UniProt P04150); assay: ATG_GR_TRANS: Attagene TRANS-FACTORIAL HepG2 Assay for human Glucocorticoid Receptor (GR) (AID 2282978; active = hit-call score of the fitted dose curve at least 0.9, where 1 is the maximum;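 also: activators score as hits since higher reporter transcript over DMSO is fitted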); conditions: HepG2 Attagene TRANS GR reporter, mRNA transcription
Chain of Glucocorticoid receptor (Homo sapiens) (P04150 whole entry, looked up, the tested form may be a part): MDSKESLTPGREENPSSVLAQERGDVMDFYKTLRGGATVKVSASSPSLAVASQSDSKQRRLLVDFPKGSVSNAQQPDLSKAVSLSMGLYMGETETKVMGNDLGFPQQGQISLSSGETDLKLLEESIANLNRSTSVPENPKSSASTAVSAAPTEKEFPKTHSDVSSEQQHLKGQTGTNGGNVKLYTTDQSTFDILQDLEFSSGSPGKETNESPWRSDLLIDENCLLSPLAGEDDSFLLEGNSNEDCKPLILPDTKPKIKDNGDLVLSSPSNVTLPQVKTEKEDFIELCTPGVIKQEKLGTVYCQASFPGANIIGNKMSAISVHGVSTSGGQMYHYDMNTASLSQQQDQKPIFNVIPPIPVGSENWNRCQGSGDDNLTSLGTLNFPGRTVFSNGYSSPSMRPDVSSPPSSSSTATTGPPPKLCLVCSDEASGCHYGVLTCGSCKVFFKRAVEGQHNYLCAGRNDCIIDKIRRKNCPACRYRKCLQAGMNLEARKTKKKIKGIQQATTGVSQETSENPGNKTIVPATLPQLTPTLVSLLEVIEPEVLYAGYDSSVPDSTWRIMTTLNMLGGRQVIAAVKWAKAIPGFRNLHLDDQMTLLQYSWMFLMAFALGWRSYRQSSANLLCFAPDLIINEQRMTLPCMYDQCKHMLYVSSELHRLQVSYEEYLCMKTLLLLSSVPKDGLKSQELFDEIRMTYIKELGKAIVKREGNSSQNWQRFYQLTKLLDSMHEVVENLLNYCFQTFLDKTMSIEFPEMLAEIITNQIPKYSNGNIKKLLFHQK
In short: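 Exogenous NR-GAL4 fusion activity was assessed through induced GAL4-UAS reporter transcripts in transfected human HepG2 cells, quantified after 24 h by RT-PCR and fluorescent capillary electrophoresis with DMSO as baseline.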

[20] = target: Estrogen-related receptor gamma (Homo sapiens) (UniProt P62508); assay: ATG_ERRg_TRANS: Attagene TRANS-FACTORIAL HepG2 Assay for human Estrogen-Related Receptor gamma (ERRg) (AID 2282977; active = hit-call score of the fitted dose curve at least 0.9, where 1 is the maximum;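 also: hits increase reporter signal over DMSO so potencies reflect activators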); conditions: HepG2 Attagene TRANS reporter, ERRg transactivation
Chain of Estrogen-related receptor gamma (Homo sapiens) (P62508 whole entry, looked up, the tested form may be a part): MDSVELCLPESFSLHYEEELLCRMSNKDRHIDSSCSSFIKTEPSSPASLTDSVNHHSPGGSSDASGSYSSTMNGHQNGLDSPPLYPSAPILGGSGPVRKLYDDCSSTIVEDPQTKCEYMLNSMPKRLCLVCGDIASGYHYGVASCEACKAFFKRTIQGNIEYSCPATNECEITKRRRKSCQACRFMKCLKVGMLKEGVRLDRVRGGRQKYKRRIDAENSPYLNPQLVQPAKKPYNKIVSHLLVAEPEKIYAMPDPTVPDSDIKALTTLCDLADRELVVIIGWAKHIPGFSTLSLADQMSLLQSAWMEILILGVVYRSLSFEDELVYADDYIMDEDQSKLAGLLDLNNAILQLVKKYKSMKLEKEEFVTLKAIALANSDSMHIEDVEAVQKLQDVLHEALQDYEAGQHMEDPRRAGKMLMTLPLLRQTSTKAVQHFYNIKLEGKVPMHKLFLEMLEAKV
In short: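 Transfect HepG2 with multiple GAL4-UAS reporter transcription units; dose chemicals 24 h; isolate RNA, reverse-transcribe with oligo(dT), PCR-amplify, label with 6-FAM, digest with HpaI; size fragments by capillary electrophoresis. DMSO serves as negative control.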

## OC[C@H]1O[C@@H]2O[C@H]3[C@H](O)[C@@H](O)[C@@H](O[C@H]4[C@H](O)[C@@H](O)[C@@H](O[C@H]5[C@H](O)[C@@H](O)[C@@H](O[C@H]6[C@H](O)[C@@H](O)[C@@H](O[C@H]7[C@H](O)[C@@H](O)[C@@H](O[C@H]8[C@H](O)[C@@H](O)[C@@H](O[C@H]9[C@H](O)[C@@H](O)[C@@H](O[C@H]1[C@H](O)[C@H]2O)O[C@@H]9CO)O[C@@H]8CO)O[C@@H]7CO)O[C@@H]6CO)O[C@@H]5CO)O[C@@H]4CO)O[C@@H]3CO
[1]
  outcome: inactive
[2]
  AC50: 22.4 µM (active)
[3]
  outcome: inactive
[4]
  outcome: inactive
[5]
  outcome: inactive
[6]
  outcome: inactive
[7]
  outcome: inactive
[8]
  outcome: inactive
[9]
  outcome: inactive
[10]
  outcome: inactive
[11]
  outcome: inactive
[12]
  outcome: inactive
[13]
  outcome: inactive
[14]
  outcome: inactive
[15]
  outcome: inactive
[16]
  outcome: inactive

## Cc1cc(C)nc(NS(=O)(=O)c2ccc(N)cc2)n1
[1]
  outcome: inactive
[2]
  AC50: 46.5 µM (active)
[17]
  outcome: inactive
[4]
  outcome: inactive
[5]
  outcome: inactive
[7]
  outcome: inactive
[8]
  outcome: inactive
[9]
  outcome: inactive
[10]
  outcome: inactive
[11]
  outcome: inactive
[18]
  outcome: inactive
[15]
  outcome: inactive
[19]
  outcome: inactive

## COCCOCCOCCO
[1]
  outcome: inactive
[2]
  AC50: 33.4 µM (active)
[3]
  outcome: inactive
[4]
  outcome: inactive
[5]
  outcome: inactive
[6]
  outcome: inactive
[7]
  outcome: inactive
[8]
  outcome: inactive
[9]
  outcome: inactive
[10]
  outcome: inactive
[11]
  outcome: inactive
[12]
  outcome: inactive
[13]
  outcome: inactive
[14]
  outcome: inactive
[15]
  outcome: inactive
[16]
  outcome: inactive
[19]
  outcome: inactive

## COC(C)(C)CCCC(C)CC=O (stereo not drawn)
[1]
  outcome: inactive
[2]
  outcome: inactive
[3]
  outcome: inactive
[4]
  outcome: inactive
[5]
  outcome: inactive
[6]
  outcome: inactive
[7]
  outcome: inactive
[8]
  outcome: inactive
[9]
  outcome: inactive
[10]
  outcome: inactive
[11]
  outcome: inactive
[12]
  outcome: inactive
[13]
  outcome: inactive
[14]
  outcome: inactive
[15]
  outcome: inactive
[20]
  outcome: inactive
[19]
  outcome: inactive
